Source: PubChem
Most compounds without a hit are left out; they make up all but 1.8% or so of the library.
Sa RN4220 lethal – S. aureus RN4220 growth inhibition; AID 1259311; 330,000 compounds, 0.33% hits; OD600, 16 h; inhibition, % (test concentration not listed); in the data active = inhibition above about 85%
DUSP3 inh – DUSP3 (human) phosphatase inhibition; recombinant VHR phosphatase, pNPP absorbance; AID 1654; P51452; inhibition, % at 13.3 µM; 290,000 compounds, 0.52% hits; in the data active = inhibition above about 50%
PrPC TRFRET – inhibitors of human cell surface prion protein PrPC; TR-FRET read-out; inhibition, % at 13.8 µM; 370,000 compounds, 0.43% hits; in the data active = inhibition above about 24%
PfHsp40 rescue – rescue of PfHsp40-mediated yeast toxicity | AID 504582 | S. cerevisiae expressing PfHsp40, growth rescue, ATP luminescence | growth rescue, % at 12.5 µM | 340,000 compounds, 0.68% hits; in the data active = growth rescue above about 28%, passing the limit was not always enough;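 also: yeast W303a lacking pdr1 and pdr3 grown in galactose medium; growth measured after three days at 30 °C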
Sa ugtP lethal – kills S. aureus RN4220 lacking UgtP; 330,000 compounds, 0.54% hits; growth inhibition, % (concentration not given with the values); S. aureus RN4220 ugtP deletion, OD600 growth, 16 h; in the data active = growth inhibition above about 68%
PrPC confirm – cell surface PrPC inhibition, TR-FRET confirmation; shares compounds with PrPC TRFRET; cell surface PrPC level; inhibition, % at 13.8 µM; 1,500 compounds, 65% hits; AID 743200; in the data active = inhibition above about 25%
LD9 tox – kills or reduces viability of LD9 cells in PrPc counter-screen; shares compounds with PrPC TRFRET; LD9 cells cytotoxicity, luminescence viability; inhibition, % at 13.8 µM; 1,500 compounds, 29% hits; in the data active = inhibition above about 9.5%
Each line names hits and unclear results; the compound was inactive in the other large screens (follow-up assays come after a bar, where shown).

C=C1C(C)C2C(Cc3ccccc3)NC(=O)C23C(OC(C)=O)C=CC(C)(O)CC(C)CC=CC3C1O (stereo not given)	PrPC TRFRET 40 (no result: Sa RN4220 lethal, DUSP3 inh, Sa ugtP lethal) | PrPC confirm 32 | LD9 tox inactive
Cc1cccc(N2C(=O)CSC2=NNC(=O)c2cccnc2)c1C	none (no result: DUSP3 inh, PrPC TRFRET, PfHsp40 rescue)
O=[N+]([O-])c1ccc(OCCOCCOc2ccc([N+](=O)[O-])cc2)cc1	none
COc1ccc(C(=O)NCCN2C(=O)S/C(=C\c3cccnc3)C2=O)c(OC)c1OC	none
Oc1ccc(CNc2ccccc2C(F)(F)F)c2cccnc12	none (no result: Sa RN4220 lethal, DUSP3 inh, PfHsp40 rescue, Sa ugtP lethal)
C=C1[C@@H](C)C2[C@H](Cc3ccccc3)NC(=O)[C@]23[C@H](OC(C)=O)/C=C/[C@@](C)(O)C(=O)[C@@H](C)C/C=C/[C@H]3[C@@H]1O (stereo not given in full)	PrPC TRFRET 43 (no result: Sa RN4220 lethal, DUSP3 inh, PfHsp40 rescue, Sa ugtP lethal) | PrPC confirm 38 | LD9 tox inactive
O=C1C(=C(c2ccccc2)N2CCOCC2)Cc2ccccc21	PrPC TRFRET 33 (no result: Sa RN4220 lethal, DUSP3 inh, PfHsp40 rescue, Sa ugtP lethal) | PrPC confirm inactive | LD9 tox 98
COc1ccc(/C=C(/C(=O)c2cccs2)N2C=CC=CC2=C(C#N)C#N)cc1	none
CC(N)C(=O)NC1C2C(=C(O)CC(O)C2O)C(=O)OC1(C)C(Cl)Cl (stereo not given)	PrPC TRFRET 93 (no result: Sa RN4220 lethal, DUSP3 inh, Sa ugtP lethal) | PrPC confirm 100 | LD9 tox 26
O=C(CC1CC=CCCCCC(=O)OCC2CCCN2C1=O)NC(CO)Cc1ccccc1 (stereo not given)	none (no result: DUSP3 inh, PrPC TRFRET, PfHsp40 rescue)
COc1ccc(C(=O)Nc2ccc(NC(=O)CSc3nnc(-c4ccncc4)n3C)cc2)cc1	none
Cc1nc(-c2ccc(S(=O)(=O)Nc3ccc(Br)cc3Cl)s2)cs1	Sa RN4220 lethal 96, PrPC TRFRET 37, PfHsp40 rescue 26 | PrPC confirm 53 | LD9 tox inactive
S=c1[nH]c2ccccc2n2c(=S)[nH]nc12	PrPC TRFRET 30 | PrPC confirm 59 | LD9 tox inactive
O=C(O)CCC(=NNc1ccc([N+](=O)[O-])cc1)c1ccccc1	none (no result: DUSP3 inh, PrPC TRFRET, PfHsp40 rescue)
CN(N=Cc1cccnc1)c1cnc2ccccc2n1	none (no result: DUSP3 inh, PrPC TRFRET, PfHsp40 rescue)
C#CCOCCOCCOCCNc1nc(N2CCN(C(=O)C(CCC(=O)O)n3cc(C(N)C(C)CC)nn3)CC2)nc(N2CCN(C(=O)C(C(C)CC)n3cc(C(N)Cc4ccc(O)cc4)nn3)CC2)n1 (stereo not given)	none (no result: DUSP3 inh, PrPC TRFRET, PfHsp40 rescue)
Cc1c(C(C)CCCO)oc(=O)c2c1Oc1c(C)c(C(C)CC(C)O)oc(=O)c1C2 (stereo not given)	none (no result: DUSP3 inh, PrPC TRFRET, PfHsp40 rescue)
CN(Cc1ccccc1)C1(CNC(=O)CCC(F)(F)F)Cc2ccccc2C1	PrPC TRFRET 26 | PrPC confirm inactive | LD9 tox inactive
CC(=NNc1ccc(C(=O)O)cc1)c1ccc2c(c1)Nc1ccccc1S2	none (no result: DUSP3 inh, PrPC TRFRET, PfHsp40 rescue)
CN(C)Cc1c(C(C)(C)O)[nH]c2ccc(C(F)(F)F)cc12	none (no result: DUSP3 inh)
CCN1C(=O)C2C(c3ccc(-c4ccc(F)cc4)c(OC)c3)N3CCC[C@@]3(C(=O)OC)C2C1=O (stereo not given in full)	none (no result: DUSP3 inh, PrPC TRFRET, PfHsp40 rescue)
COc1ccc(Br)cc1CNC(=O)c1ccc2c(c1)N(C)CCS2	PrPC TRFRET 37 | PrPC confirm 51 | LD9 tox inactive
COc1ccc2c(CC(=O)Nc3ncc(C)s3)coc2c1	PrPC TRFRET 29 | PrPC confirm 35 | LD9 tox inactive
Cc1cccc(NS(=O)(=O)c2ccc3oc(=O)ccc3c2)c1C	PrPC TRFRET 37 | PrPC confirm inactive | LD9 tox inactive
C=C1C(=O)C2=CC1CCC(=O)C1(C)CCC(OC(C)=O)C(C)(C)C1CC2O (stereo not given)	none (no result: Sa RN4220 lethal, DUSP3 inh, Sa ugtP lethal)
COc1ccc(NC(=O)C2CCCN(S(=O)(=O)c3ccc4[nH]c(=O)ccc4c3)C2)cc1 (stereo not given)	none
COc1ccc(-n2nnnc2CNC(=O)C2CC(=O)N(c3ccc(F)cc3)C2)cc1 (stereo not given)	PrPC TRFRET 31 (no result: Sa RN4220 lethal, DUSP3 inh, PfHsp40 rescue, Sa ugtP lethal) | PrPC confirm inactive | LD9 tox inactive
COC(=O)[C@]12C[C@H](CC(=O)N3CCCC3)C(=O)N(CCC3=CCCCC3)C1=C[C@H](C(C)C)O[C@@H]2C1CC1	PrPC TRFRET 28 (no result: Sa RN4220 lethal, DUSP3 inh, PfHsp40 rescue, Sa ugtP lethal) | PrPC confirm 31 | LD9 tox inactive
Cc1cc(-c2ccccc2)n2ncnc2n1	PrPC TRFRET 28 | PrPC confirm inactive | LD9 tox inactive
COc1ccc(C(=O)NNC(=O)C(Cc2ccc(O)cc2)NC(=O)c2ccccc2NC(=O)c2ccc(OC)cc2)cc1 (stereo not given)	PrPC TRFRET 119 | PrPC confirm inactive | LD9 tox inactive
CC(=C(C#N)C(=O)NCc1ccccc1)N(C)C	none (no result: DUSP3 inh, PrPC TRFRET, PfHsp40 rescue)
CCCCCCCCN1C(=O)[C@@H](CC(=O)N2CCCC2)C[C@@]2(C(=O)OC)C1=C[C@H](C(C)C)O[C@@H]2C1CC1	PrPC TRFRET 30 (no result: Sa RN4220 lethal, DUSP3 inh, PfHsp40 rescue, Sa ugtP lethal) | PrPC confirm 36 | LD9 tox inactive
COc1ccc2c(C)cc(SCc3c(C)noc3C)nc2c1	PrPC TRFRET 67 | PrPC confirm 88 | LD9 tox inactive
CCC(=O)NC(=S)Nc1ccc(NC(=O)c2ccco2)cc1	none
CCOC1=NN(c2ccccc2)C(=O)C1=CN(C)C	none (no result: DUSP3 inh, PrPC TRFRET, PfHsp40 rescue)
Cc1nc(N2CCc3ccccc3C2)[nH]c(=O)c1Cc1ccccc1	none (no result: Sa RN4220 lethal, Sa ugtP lethal)
Cc1ccc(C)c(NC(=O)c2nnn(Cc3ccccc3)c2N)c1	PrPC TRFRET 27 | PrPC confirm inactive | LD9 tox inactive
Cc1onc(-c2c(F)cccc2Cl)c1C(=O)Nc1nnc(C(F)(F)F)s1	PrPC TRFRET 62 | PrPC confirm 81 | LD9 tox inactive
COC(=O)[C@]12C[C@H](CC(=O)N3CCCCC3)C(=O)N(CCC3=CCCCC3)C1=C[C@H](C(C)C)O[C@@H]2C1CC1	PrPC TRFRET 29 (no result: Sa RN4220 lethal, DUSP3 inh, PfHsp40 rescue, Sa ugtP lethal) | PrPC confirm 32 | LD9 tox inactive
Cn1cc(C2NC(=O)c3ccccc3N2)c2ccccc21 (stereo not given)	PrPC TRFRET 25 (no result: Sa RN4220 lethal, DUSP3 inh, Sa ugtP lethal) | PrPC confirm inactive | LD9 tox inactive
CCOc1ccc(C2C(C#N)=C(N)SC(N)=C2C#N)cc1OCC	PrPC TRFRET 27 | PrPC confirm 72 | LD9 tox inactive
COC(=O)c1ccc(CON=C2CCCc3nonc32)cc1	none (no result: DUSP3 inh, PrPC TRFRET, PfHsp40 rescue)
C=C1[C@@H](C)[C@H]2[C@H](Cc3ccccc3)NC(=O)[C@]23OC(=O)/C=C/[C@H](O)CCC[C@@H](C)C/C=C/[C@H]3[C@@H]1O	PrPC TRFRET 41 (no result: Sa RN4220 lethal, Sa ugtP lethal) | PrPC confirm inactive | LD9 tox 9.7
N#CC(C#N)=C1C=CC=CN1/C(=C\c1ccco1)C(=O)c1ccccc1	PrPC TRFRET 74 | PrPC confirm 67 | LD9 tox 79
